# Results taken from PubChem BioAssay AID2315 (National Center for Advancing Translational Sciences (NCATS), 2010).
# “And” between values parts separate entries of the source, which are not always exact repeats. Equal values may be shown once. Hit rate of the full screen: of about 290,000 compounds, about 27,000 (9.3%) were called active. Only a selection was taken, and actives are over-represented in it overall. Unmarked numbers belong to inactive results. Cut-off read from the data, not from the text of the source: active = inhibition mostly above about 28% (no sharp cut-off); inactive = mostly below about 43%.
# Experiment: A qHTS for Small Molecule Inhibitors of Shiga Toxin; note: 0% is about no effect
# Settings: Vero cells, Shiga toxin protein synthesis inhibition reporter; at 38.7 µM, active compounds read high
row,SMILES,inhibition
1,COc1cc(OC)cc(C(=O)NCC(=O)OCc2csc(-c3ccccc3)n2)c1,21%
2,O=C(Nc1cccc(NC(=O)c2ccccc2[N+](=O)[O-])c1)c1ccccc1Cl,30.9%
3,Cc1nc(C)c(C(=O)Nc2cccc(C)c2C)o1,-7.98%
4,OC(CNCCc1ccc(Cl)cc1Cl)COc1ccccc1 (stereo not given),2.65%
5,O=c1cc(-c2ccc(O)cc2)oc2c(-c3cc(-c4cc(=O)c5c(O)cc(O)cc5o4)ccc3O)c(O)ccc12,-1.7%
6,Cc1cc2c(cc1S(=O)(=O)NCc1ccc(Cl)cc1)OCC(=O)N2,-2.9%
7,Cc1ccc(CS(=O)(=O)c2ncc(Cl)c(C(=O)Nc3nnc(C)s3)n2)cc1,116% (active)
8,COc1ccc2c(c1)C=CC1(O2)N(CCO)c2ccccc2C1(C)C (stereo not given),40.8% (active)
9,CCC(C)c1ccc(NC(=S)NCc2ccccn2)cc1 (stereo not given),56.9% (active)
10,COc1ccc(-c2nc3cc([N+](=O)[O-])ccc3o2)cc1OC,27.9%
11,O=S(=O)(Nc1cccc2cccnc12)c1cccc2cccnc12,-6.53%
12,CCCCSc1nc2ccccc2[nH]1,79.8% (active)
13,CCN1C(=S)N[C@@H](CCc2ccccc2)[C@H](C(=O)OC)[C@H]1C,-2.85% and 15.7%
14,COCCNc1cc(-c2ccccc2)nc2cc(-c3cccc(F)c3)nn12,13.9%
15,CCn1c(SCC(=O)Nc2ccc3c(c2)OCCO3)nnc1-c1ccncc1,24.3%
16,Cc1ccc(N2CC(C(=O)Nc3ccc(S(=O)(=O)N4CCCC4)cc3)CC2=O)cc1C (stereo not given),-5.32%
17,O=C(Nc1cccc(-c2nc3ccccc3[nH]2)c1)c1ccc(C(=O)Nc2cccc(-c3nc4ccccc4[nH]3)c2)cc1,62.5% (active)
18,CC(=O)Nc1ccc(S(=O)(=O)NC2Cc3ccccc3C2)cc1,-3.63%
19,C=C(C)C(=O)O[C@H]1C/C(C)=C\C(=O)/C=C(\C)[C@H](O)[C@@H]2OC(=O)C(=C)[C@@H]21,60% (active)
20,O=C(CN1CCN(S(=O)(=O)c2ccc(F)cc2)CC1)NC1CC1,-30.6%
21,CC(C)c1ccc(/C=C/C(=O)NNC(=O)c2cccnc2)cc1,0.769%
22,COC(=O)Nc1ccc(S(=O)(=O)Nc2cc(OC)nc(OC)n2)cc1,-3.18%
23,N#Cc1nc(Cc2cccc3ccccc23)oc1NCc1ccc2c(c1)OCO2,12.3%
24,Cc1csc(SCC(=O)Nc2sccc2C#N)n1,34%

row,SMILES,inhibition
1,Oc1ccc(-n2nnnc2SCc2c(F)cccc2Cl)cc1,-2.08%
2,O=C(NNC(=O)c1csc(-c2cccnc2)n1)Nc1ccc(Cl)cc1,4.07%
3,O=C(NCc1ccccn1)c1cc2ccccc2oc1=O,72.4% (active)
4,CC(=O)Nc1ccc(N2C(=O)CC(Sc3nccc(C)n3)C2=O)cc1 (stereo not given),-3.46%
5,Cc1ccsc1C(=O)N[C@@H](C)c1nnc2ccccn12,-1.3%
6,CCCCC(=O)N/N=C(\C)CC(=O)Nc1cc(Cl)ccc1OC,2.31%
7,CCCCCC(=O)Nc1ccc(-c2cn3cccnc3n2)cc1,64.5%
8,COc1ccc(C(C(=O)NC2CCCCC2)N(C(=O)c2snc(C(N)=O)c2N)c2ccccc2OC)cc1 (stereo not given),-17.5%
9,COc1cccc2[nH]c(C(=O)NCCc3ccccc3)cc12,67.7% (active)
10,CCOc1ccc(NC(=O)C2CCN(C(=O)N3CCOc4ccccc43)CC2)cc1,7.11%
11,N#Cc1ccc(/C=C2\CCn3c2nc2cc(C(=O)O)ccc2c3=O)cc1,-9.62%
12,COC(=O)N/N=C/c1ccc(-c2ccc(Cl)c(Cl)c2)o1,59.7% (active)
13,CC(=O)c1ccc(NC(=O)c2ccc(-n3cncn3)c([N+](=O)[O-])c2)cc1,-21.9%
14,Cc1ccc(NS(=O)(=O)c2ccc(-c3coc(C)n3)cc2)c(C)c1,-3.55%
15,O=C(Nc1cccc(-c2cccc(Cl)c2)c1)C1CCN(C2CCC2)CC1,18.3%
16,CCc1nnc(NC(=O)c2sc3nc(C)cc(COC)c3c2N)s1,53.1%
17,O=C(N/N=C/c1ccc(O)cc1)/C(=C/c1ccc([N+](=O)[O-])cc1)NC(=O)c1ccccc1,3.28%
18,Cc1cnc(C(=O)N2CCCC(N3CCN(c4ccccc4F)CC3)C2)cn1 (stereo not given),-6.28%
19,CC(=O)c1ccc(S(=O)(=O)N2CCC(Oc3ccc(-n4cnnn4)cc3)CC2)cc1,-8.24%
20,Cc1ccc(-c2c3c(=O)n(C)c(=O)n(C)c3cn2-c2ccccc2O)cc1,38.5%
21,O=C(Nc1ccc(S(=O)(=O)N2CCCCCC2)cc1)c1c(F)cccc1F,22.1%
22,CCS(=O)(=O)N1Cc2ccccc2CC1C(=O)Nc1ccc(OC)cc1OC (stereo not given),24.9%
23,Cc1cc2ccccn2c1C(=O)c1cccc(F)c1,21%
24,CS(=O)(=O)N1CCN(c2cccc(Cl)n2)CC1,-4.33%

row,SMILES,inhibition
1,Cc1cccc(NC(=O)c2ccc3ccccc3n2)n1,80.6% (active)
2,COc1ccccc1NC(=O)C1=C(C)NC(=O)NC1c1ccc(C)s1 (stereo not given),1.28%
3,Cc1c(Cl)cccc1NC(=O)NCc1ccc(C)n1C,-6.17%
4,CCOc1ccc(NC(=O)[C@H](C)NC(=O)C2CC(=O)N(c3ccc(OC)cc3)C2)cc1 (stereo not given in full),-4.28%
5,CCCN1CCC(=O)N(C(CSc2ccc(OC)cc2)Cc2ccccc2)CC1 (stereo not given),-5.53%
6,C=CCc1cccc(/C=N/NC(=O)COc2ccc(-n3cnnn3)cc2)c1O,19.1%
7,CN(c1ccccc1)S(=O)(=O)c1cc(C(=O)Nc2nc3ccccc3[nH]2)ccc1Cl,55.5%
8,Cc1ccccc1N(C(=O)CNC(=O)c1cccs1)C(C(=O)NC1CCCC1)c1ccncc1 (stereo not given),10.5%
9,CCCCc1ccc(NC(=S)N2CCCC(CO)C2)cc1 (stereo not given),87.2% (active)
10,CC(=NCc1ccco1)c1c(C(F)(F)F)[nH]n(-c2nc3ccccc3s2)c1=O,122% (active)
11,CCN(CC(=O)Nc1ccc(C)c(S(=O)(=O)N(C)C)c1)Cc1ccccc1,12.4%
12,Cc1ccc(CNC(=O)C2CCCN2S(=O)(=O)c2ccc3c(c2)C(C)(C)C(=O)N3C)cc1 (stereo not given),-2.07%
13,O=C(NC(=S)Nc1ccc(Cl)cc1Cl)C1CC1,97.9% (active)
14,CC(OC(=O)c1ccc2noc(-c3ccccc3)c2c1)C(N)=O (stereo not given),1.23%
15,O=C(CCc1ccccc1)Nc1ccnn1C1CCN(Cc2ccc(OCCO)cc2)CC1,27.8%
16,CCc1ccc(NC(=O)NC(C)c2ccc3c(c2)OCO3)cc1 (stereo not given),-6.59%
17,COc1ccc(CNc2nccs2)cc1,-0.77%
18,Cc1cccc(NC(=O)C2CCN(C(=O)NC3CCCCC3)CC2)c1,-14.2%
19,COc1ccc(CCNC(=O)CCC(=O)NC2CCCCC2)cc1OC,10.5%
20,Cc1ccn(CCC(=O)N2c3ccccc3CC2C)n1 (stereo not given),-3.39%
21,CCCn1c2ccccc2c2cnn(CC(=O)NCCCN3CCCCC3CC)c(=O)c21 (stereo not given),-4.97%
22,Cn1ccc(NC(=O)Nc2ccc(Cl)cc2)n1,93% (active)
23,COC(=O)C1=C(O)/C(=C/c2ccc(OCC(=O)Nc3ccccc3)cc2)N=C1C,-18.9%
24,Cc1cc(NS(=O)(=O)c2ccc(NC(=S)NC(=O)c3ccc(F)cc3Cl)cc2)no1,16.8%

row,SMILES,inhibition
1,CCc1nn(-c2cc(Oc3cccc4ccccc34)nc(-c3ccccc3)n2)c(N)c1C#N,-16.3%
2,COc1cccc(OCC(O)CNC(=O)c2oc3c(C)c(C)ccc3c2C)c1 (stereo not given),-9.45%
3,Nc1nonc1-n1nnc(C(=O)N/N=C/c2ccc(Cl)cc2)c1-c1ccc2c(c1)OCO2,-3.05%
4,OC(COc1ccc(Br)cc1)CN1CCCC1 (stereo not given),-1.94%
5,COc1ccc2c(c1OC)C(=O)OC2Nc1nc(-c2ccccc2)cs1 (stereo not given),36.9% (active)
6,COc1cc(/C=N/NC(=O)Cc2ccccc2)cc(OC)c1OC,-8.46%
7,O=C(N/N=C/c1cccc(Br)c1)c1ccc(N2CCCC2=O)cc1,18.7%
8,Cc1ccc(OCC(=O)NC(C)c2ccccc2)cc1C (stereo not given),-6.99%
9,COc1ccccc1C(=O)N1C(CC(=O)Nc2ccccc2C)C(=O)NC2CCCCC21 (stereo not given),-1.4%
10,CCOC(=O)/C(C#N)=C/c1ccc(N2CCN(Cc3ccccc3)CC2)cc1,32.9%
11,Cc1cnc(NC(=O)CSc2nnc(-c3ccc(Cl)cc3Cl)n2N)s1,20.9% (active)
12,CC(=O)NCC(=O)N1CCC(n2nccc2NC(=O)CCCc2ccccc2)CC1,30.2%
13,CCCCC(C(=O)NC(C)(C)C)N(Cc1ccccc1)C(=O)c1snc(C(N)=O)c1N (stereo not given),-1.85%
14,COc1cccc(/C=C/C(=O)Nc2ccc3c(c2)OCCO3)c1,70.9% (active)
15,O=C(/C=C/c1ccccc1[N+](=O)[O-])NCC1CCCO1 (stereo not given),28%
16,Cc1ccccc1Nc1nc(N)nc(CSc2ccccc2)n1,87.7% (active)
17,Cc1noc(C)c1COc1cccc(C(=O)Nc2cccnc2)c1,-6.89%
18,CCCSc1nc2[nH]ncc2c(=O)[nH]1,-9.31%
19,Cc1cccc(N2C(=O)SC(N(CC(=O)O)c3cccc(C)c3)C2=O)c1 (stereo not given),49.7%
20,O=S(=O)(N/N=C\c1cccn1-c1ccccc1)c1ccc2ccccc2c1,-11.6%
21,O=C(Nc1ccc2nccnc2c1)c1ccco1,98.5% (active)
22,CN(Cc1ccccc1Cl)C(=O)C1CCC(=O)N(CCc2cccc(F)c2)C1 (stereo not given),2.46%
23,CCOc1ccc(NC(=O)CSc2nncn2C)cc1,-2.49%
